Data from PubChem BioAssay (NCI).
The panel holds about 83,000 compounds, 20% with a hit somewhere; the sample as a whole holds those more often.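 In brief: 96-well plates, 48 h treatment, single concentration, percent growth endpoint.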 Values without a mark were called inactive. Calls of active or inactive are those of the source. Rule for the calls: active = growth percent below 10; inactive = the rest.

system: NCI-H23 lung; assay: NCI-60 one-dose screen, 48 h (100 = growth as untreated, 0 = no growth, -100 = all killed); settings: 10 µM unless noted

SMILES	growth
COc1cc(OCc2cccc(-c3ccccc3)c2C)cc(OC)c1CN1CCCCC1C(=O)NCCOCCOCCN (configuration not stated)	86.8%
COc1ccc(-c2cn(Cc3ccc4c(Br)cc(Br)c(O)c4n3)nn2)cc1	95.5%
O=c1c(Cc2ccc(F)cc2)cc(-c2ccccc2)nn1C/C(=N/O)c1ccccc1	49%
C1=C2CCCC3=Cc4ccccc4OC23Oc2ccccc21	42.3%
N/C(=N\c1nc2ccccc2s1)NC(=O)Nc1ccccc1	54.7%
C=C(C)[C@@H]1CC[C@]2(COCCCNCCCN)CC[C@]3(C)[C@H](CC[C@@H]4[C@@]5(C)CC[C@H](OCCCN)C(C)(C)[C@@H]5CC[C@]43C)[C@@H]12	-73.2% (active)
N#CC1=C(N)Oc2c(ccc3ccccc23)C1c1cc2ccccc2n2nnnc12 (configuration not stated)	36.6%
CC(C)(C#N)c1cc(C(=O)Nc2cc(Nc3ncccc3-c3ncnc4nc[nH]c34)ccc2F)cc(C(F)(F)F)c1	24.3%
CN1CCN(CC(=O)N(C)c2ccc(N=C(c3ccccc3)c3c(O)[nH]c4ccc([N+](=O)[O-])cc34)cc2)CC1	80.4%
Cc1c(Cl)cccc1NC(=O)c1sc2nc3c(cc2c1N)CCCC3	58.9%
COC(=O)c1c(C)nc(C)c2c1C(=O)C(Br)=C(NCCN1CCOCC1)C2=O	89%
COc1ccccc1NC(=O)n1c(=O)cc(C)c2ccc(O)cc21	102%
C#CCOC(=O)C(N)CSSCC(N)C(=O)O (configuration not stated)	103%
CN(C)CCOc1nc2c3cc([N+](=O)[O-])ccc3nn2c2ccccc12	36.7%
CC(=O)Oc1ccccc1C(=O)N(Cc1ccc2c(Cl)cc(Cl)c(O)c2n1)c1ccccc1	50.3%
C=CCOC(=O)C1=C(C)N(CC)C(=O)N(CC)C1c1c(Cl)n(C)c2ccccc12 (configuration not stated)	78.7%
CNC(=O)c1cc(Oc2ccc3nc(NC(=O)c4cc(C(F)(F)F)cc(C(F)(F)F)c4)sc3c2)ccn1	20.2%
COc1cc(C2=Nc3c(N)nc(N)nc3NC(c3cccc(Nc4ccnc5cc(C(F)(F)F)ccc45)c3)C2)cc(OC)c1OC (configuration not stated)	79.5%
c1ccc2[nH]c(-c3ccc(-c4nccc5c4[nH]c4ccccc45)cc3)nc2c1	69.1%
COc1ccc(/C=C2/CCc3cc4ccc(OC)cc4[o+]c32)c(O)c1	72.7%
Cc1c(-c2cnc3ccc(Cl)cc3c2C(=O)O)nnn1-c1ccc(Cl)cc1	103%
COc1ccc(NC(=O)c2ccc(NC3=C(c4ccc(Cl)cc4)C(=O)NC3=O)cc2)cc1	85.3%
O=C1CC2C=CCN2C=C1NC(=O)c1ccccc1 (configuration not stated)	101%
COc1cccc(CNc2nnc(C)c(C)n2)c1O	96.5%
COc1cc2c(c(OC)c1OC)CCC(c1cccc(C(=O)Nc3ccc([N+](=O)[O-])cc3)c1)O2 (configuration not stated)	47.2%
CO[C@]12C=C/C(=C(/C(=O)OCc3cccnc3)C(=O)CCCCCCCC[C@]3(OC)C=C/C(=C(/C(=O)OCc4cccnc4)C(=O)CCCCCCCC1)O3)O2	-75.3% (active)
O=c1cc(-c2nccc3c2[nH]c2ccccc23)c2cc(Cl)ccc2o1	60.7%

system: NCI-H226 lung; assay: as above; settings: 10 µM unless noted

SMILES	growth
CCOC(=O)c1cc(C(=O)c2cc(OC)cc(OC)c2)n2ncccc12	57.5%
CO[C@H]1/C=C/O[C@@]2(C)Oc3c(C)c(O)c4c(O)c(c5c(nc6cc(C)ccn65)c4c3C2=O)NC(=O)/C(C)=C\C=C\[C@H](C)[C@H](O)[C@@H](C)C(O)[C@@H](C)[C@H](OC(C)=O)[C@@H]1C (some centres not stated)	96.1%
CN1CCN(Cn2nc(-c3cc(Cl)cc(Cl)c3Cl)oc2=S)CC1	96%
COC1=C(OC)C(=O)C(CCCCCCCCCCO)=C(C)C1=O	96.6%
COCCn1cc(-c2nc(-c3cc4cccnc4n3C)cs2)c2cc(OC)ccc21	46.6%
O=C(/C=C/c1ccc(Cl)cc1)c1ccc(-n2cc(CN3CCN(c4cc5c(cc4F)c(=O)c(C(=O)O)cn5C4CC4)CC3)nn2)cc1	76.3%
Cc1ccc(S(=O)(=O)c2nc(-c3ccccc3)oc2S(C)=O)cc1 (configuration not stated)	62.6%
CNC(=O)c1cc(Oc2ccc3nc(NC(=O)Nc4ccc(F)cc4F)sc3c2)ccn1	52.8%
CCCCN(CCC#N)C(N)=O	103%
COc1cccc(/C=C2\CCc3ccccc3C2=O)c1	93.6%
C#Cc1c(I)n(C2OC(CO[Si](C)(C)C(C)(C)C)C3OC(C)(C)OC32)c(=O)[nH]c1=O (configuration not stated)	98.1%
COc1cc(/C=C2\C(=O)N(CCOc3cc(O)c4c(=O)cc(-c5ccccc5)oc4c3)c3ccccc32)cc(OC)c1O	90.4%
O=C1c2ccccc2-c2c1c1ccncc1c(=O)n2CCCn1ccnc1	54.4%
COc1cc(OCc2cccc(-c3ccccc3)c2C)cc(OC)c1CN1CCCCC1C(=O)NCCOCCOCCN (configuration not stated)	86.4%
COc1ccc(-c2cn(Cc3ccc4c(Br)cc(Br)c(O)c4n3)nn2)cc1	101%
O=c1c(Cc2ccc(F)cc2)cc(-c2ccccc2)nn1C/C(=N/O)c1ccccc1	57.1%
C1=C2CCCC3=Cc4ccccc4OC23Oc2ccccc21	56.4%
N/C(=N\c1nc2ccccc2s1)NC(=O)Nc1ccccc1	87.8%
C=C(C)[C@@H]1CC[C@]2(COCCCNCCCN)CC[C@]3(C)[C@H](CC[C@@H]4[C@@]5(C)CC[C@H](OCCCN)C(C)(C)[C@@H]5CC[C@]43C)[C@@H]12	45.2%
N#CC1=C(N)Oc2c(ccc3ccccc23)C1c1cc2ccccc2n2nnnc12 (configuration not stated)	53.6%

SMILES	growth
CC(C)(C#N)c1cc(C(=O)Nc2cc(Nc3ncccc3-c3ncnc4nc[nH]c34)ccc2F)cc(C(F)(F)F)c1	41.8%
CN1CCN(CC(=O)N(C)c2ccc(N=C(c3ccccc3)c3c(O)[nH]c4ccc([N+](=O)[O-])cc34)cc2)CC1	61.9%
Cc1c(Cl)cccc1NC(=O)c1sc2nc3c(cc2c1N)CCCC3	69.3%
COC(=O)c1c(C)nc(C)c2c1C(=O)C(Br)=C(NCCN1CCOCC1)C2=O	107%
COc1ccccc1NC(=O)n1c(=O)cc(C)c2ccc(O)cc21	93.5%
C#CCOC(=O)C(N)CSSCC(N)C(=O)O (configuration not stated)	112%
CN(C)CCOc1nc2c3cc([N+](=O)[O-])ccc3nn2c2ccccc12	65.3%
CC(=O)Oc1ccccc1C(=O)N(Cc1ccc2c(Cl)cc(Cl)c(O)c2n1)c1ccccc1	66.4%
C=CCOC(=O)C1=C(C)N(CC)C(=O)N(CC)C1c1c(Cl)n(C)c2ccccc12 (configuration not stated)	95.1%
CNC(=O)c1cc(Oc2ccc3nc(NC(=O)c4cc(C(F)(F)F)cc(C(F)(F)F)c4)sc3c2)ccn1	23.3%
COc1cc(C2=Nc3c(N)nc(N)nc3NC(c3cccc(Nc4ccnc5cc(C(F)(F)F)ccc45)c3)C2)cc(OC)c1OC (configuration not stated)	89.5%
c1ccc2[nH]c(-c3ccc(-c4nccc5c4[nH]c4ccccc45)cc3)nc2c1	77.4%
COc1ccc(/C=C2/CCc3cc4ccc(OC)cc4[o+]c32)c(O)c1	81.5%
Cc1c(-c2cnc3ccc(Cl)cc3c2C(=O)O)nnn1-c1ccc(Cl)cc1	102%
COc1ccc(NC(=O)c2ccc(NC3=C(c4ccc(Cl)cc4)C(=O)NC3=O)cc2)cc1	84.4%
O=C1CC2C=CCN2C=C1NC(=O)c1ccccc1 (configuration not stated)	102%
COc1cccc(CNc2nnc(C)c(C)n2)c1O	89.1%
COc1cc2c(c(OC)c1OC)CCC(c1cccc(C(=O)Nc3ccc([N+](=O)[O-])cc3)c1)O2 (configuration not stated)	48.3%
CO[C@]12C=C/C(=C(/C(=O)OCc3cccnc3)C(=O)CCCCCCCC[C@]3(OC)C=C/C(=C(/C(=O)OCc4cccnc4)C(=O)CCCCCCCC1)O3)O2	-78.1% (active)
O=c1cc(-c2nccc3c2[nH]c2ccccc23)c2cc(Cl)ccc2o1	49.5%
